Values joined by “and” are separate entries in the source; they are usually repeats but may differ in a detail not shown here. Identical values can stand only once. About 2,000 (36%) of roughly 5,500 compounds were called active. About 18% were inconclusive and are not listed. Rule as the data show it: active = normalized growth mostly below about 0.91 (no sharp cut-off); inconclusive = no clear call, values can overlap the other calls; inactive = mostly above about 0.92. The list shows a part of the results.
Assay: chemical genetic growth profiling, strain panel (AID 1159580);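 also: tested at 20 µM; growth read once vehicle control cultures reached saturation at 30 °C; 1 = growth at the plate median or of vehicle wells; lower values mean less growth of the strain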
Conditions: S. cerevisiae deletion strains, growth OD

Measured: normalized growth

O=C1NC(=O)C(=O)C(=O)N1
inactive: locus YAL013W, strain DEP1, stronger effect = lower value 1.01 | locus YAL021C, strain ccr4, stronger effect = lower value 1 | locus YAL026C, strain drs2, stronger effect = lower value 0.991 | locus YAL030W, strain snc1, stronger effect = lower value 0.989 | locus YBL061C, strain skt5, stronger effect = lower value 0.984 | locus YBR009C, strain hhf1, stronger effect = lower value 0.997 | locus YBR021W, strain FUR4, stronger effect = lower value 1.03 | locus YBR023C, strain chs3, stronger effect = lower value 0.997 | locus YBR171W, strain sec66, stronger effect = lower value 0.979 | locus YBR229C, strain ROT2, stronger effect = lower value 1.01 | locus YBR231C, strain swc5, stronger effect = lower value 0.986 | locus YBR279W, strain paf1, stronger effect = lower value 0.993 | locus YCL011C, strain gbp2, stronger effect = lower value 0.996 | locus YCL016C, strain dcc1, stronger effect = lower value 0.995 | locus YCL029C, strain bik1, stronger effect = lower value 0.984 | locus YCL061C, strain MRC1, stronger effect = lower value 0.988 | locus YCL069W, strain vba3, stronger effect = lower value 0.989 | locus YCR088W, strain abp1, stronger effect = lower value 0.984 | locus YDL005C, strain med2, stronger effect = lower value 0.984 | locus YDL035C, strain GPR1, stronger effect = lower value 1.03 | locus YDL040C, strain nat1, stronger effect = lower value 0.988 | locus YDL074C, strain BRE1, stronger effect = lower value 1.04 | locus YDL101C, strain DUN1, stronger effect = lower value 1.02 | locus YDL134C, strain PPH21, stronger effect = lower value 1.02 | locus YDL185W, strain tfp1, stronger effect = lower value 1 | locus YDL192W, strain arf1, stronger effect = lower value 0.998 | locus YDR001C, strain nth1, stronger effect = lower value 0.981 | locus YDR069C, strain doa4, stronger effect = lower value 0.998 | locus YDR101C, strain arx1, stronger effect = lower value 0.995 | locus YDR137W, strain rgp1, stronger effect = lower value 0.999 | locus YDR150W, strain NUM1, stronger effect = lower value 1.02 | locus YDR159W, strain sac3, stronger effect = lower value 0.986 | locus YDR162C, strain NBP2, stronger effect = lower value 1.02 | locus YDR195W, strain ref2 0.962 | locus YDR297W, strain sur2, stronger effect = lower value 0.999 | locus YDR318W, strain mcm21, stronger effect = lower value 0.993 | locus YDR334W, strain swr1, stronger effect = lower value 0.99 | locus YDR335W, strain msn5, stronger effect = lower value 0.995 | locus YDR388W, stronger effect = lower value 0.98 | locus YDR392W, strain spt3, stronger effect = lower value 0.979 | locus YDR502C, strain sam2, stronger effect = lower value 1.01 | locus YEL003W, strain gim4, stronger effect = lower value 0.989 | locus YEL037C, strain rad23, stronger effect = lower value 0.996 | locus YEL061C, strain CIN8 (second series), stronger effect = lower value 0.983 | locus YEL061C, strain CIN8, stronger effect = lower value 1.01 | locus YER015W, strain faa2, stronger effect = lower value 0.992 | locus YER016W, strain bim1, stronger effect = lower value 0.99 | locus YER110C, stronger effect = lower value 0.988 | locus YER111C, strain swi4, stronger effect = lower value 0.986 | locus YER155C, strain BEM2 (second series), stronger effect = lower value 0.98 | locus YER155C, strain BEM2, stronger effect = lower value 1.01 | locus YER167W, strain BCK2, stronger effect = lower value 1.03 | locus YFR010W, strain ubp6, stronger effect = lower value 0.974 | locus YGL078C, strain dbp3, stronger effect = lower value 0.985 | locus YGL086W, strain mad1, stronger effect = lower value 1.01 | locus YGL167C, strain pmr1, stronger effect = lower value 0.987 | locus YGL173C, strain kem1, stronger effect = lower value 0.969 | locus YGL227W, strain vid30, stronger effect = lower value 0.975 | locus YGL240W, strain doc1, stronger effect = lower value 0.99 | locus YGL248W, strain PDE1, stronger effect = lower value 1.02 | locus YGL253W, strain hxk2, stronger effect = lower value 0.993 | locus YGR078C, strain PAC10, stronger effect = lower value 1.02 | locus YGR135W, strain pre9, stronger effect = lower value 1 | locus YGR229C, strain SMI1, stronger effect = lower value 1.03 | locus YGR252W, strain gcn5, stronger effect = lower value 1.03 | locus YHR013C, strain ard1, stronger effect = lower value 0.991 | locus YHR027C, strain rpn1, stronger effect = lower value 0.984 | locus YHR030C, strain SLT2, stronger effect = lower value 1.01 and 0.971 | locus YHR079C, strain IRE1 (second series), stronger effect = lower value 0.991 | locus YHR079C, strain IRE1, stronger effect = lower value 0.971 | locus YHR094C, strain hxt1, stronger effect = lower value 0.994 | locus YHR129C, strain ARP1, stronger effect = lower value 1.01 | locus YHR142W, strain chs7, stronger effect = lower value 0.988 | locus YHR200W, strain rpn10, stronger effect = lower value 0.993 | locus YIL066C, strain RNR3, stronger effect = lower value 1.03 | locus YIL073C, strain SPO22, stronger effect = lower value 0.994 | locus YIL125W, strain kgd1, stronger effect = lower value 1 | locus YIR030C, strain dcg1, stronger effect = lower value 0.992 | locus YJL092W, strain hpr5, stronger effect = lower value 0.991 | locus YJL095W, strain BCK1 (second series), stronger effect = lower value 1 | locus YJL095W, strain BCK1, stronger effect = lower value 1.01 and 0.96 | locus YJL115W, strain asf1, stronger effect = lower value 0.978 | locus YJL129C, strain trk1, stronger effect = lower value 1 | locus YJL134W, strain LCB3, stronger effect = lower value 1.01 | locus YJL154C, strain vps35, stronger effect = lower value 0.985 | locus YJL164C, strain tpk1, stronger effect = lower value 1.01 | locus YJL166W, strain qcr8, stronger effect = lower value 1 | locus YJL168C, strain set2, stronger effect = lower value 0.988 | locus YJL187C, strain SWE1 (second series), stronger effect = lower value 1.01 | locus YJL187C, strain SWE1, stronger effect = lower value 0.989 | locus YJR043C, strain POL32, stronger effect = lower value 1 | locus YJR066W, strain TOR1, stronger effect = lower value 0.974

Reference: PubChem BioAssay AID1159580 (chemical genetic matrix, 2015)
